The GenesisPotency data set
The campaign covered roughly 290,000 compounds. About 3,000 (1%) were called active. Rule as the data show it: active = inhibition mostly above about 36% (no sharp cut-off); inactive = mostly below about 34%. Shown is part of a subset that was picked to be rich in actives.

These molecules were tested against T1, Nucleotide-binding oligomerization domain-containing protein 1, Homo sapiens (UniProt Q9Y239) (assay: inhibition of NOD1-driven NF-kB reporter – cell-based, luminescence, uHTS, primary screen (AID 1578)).
T1 sequence (whole entry): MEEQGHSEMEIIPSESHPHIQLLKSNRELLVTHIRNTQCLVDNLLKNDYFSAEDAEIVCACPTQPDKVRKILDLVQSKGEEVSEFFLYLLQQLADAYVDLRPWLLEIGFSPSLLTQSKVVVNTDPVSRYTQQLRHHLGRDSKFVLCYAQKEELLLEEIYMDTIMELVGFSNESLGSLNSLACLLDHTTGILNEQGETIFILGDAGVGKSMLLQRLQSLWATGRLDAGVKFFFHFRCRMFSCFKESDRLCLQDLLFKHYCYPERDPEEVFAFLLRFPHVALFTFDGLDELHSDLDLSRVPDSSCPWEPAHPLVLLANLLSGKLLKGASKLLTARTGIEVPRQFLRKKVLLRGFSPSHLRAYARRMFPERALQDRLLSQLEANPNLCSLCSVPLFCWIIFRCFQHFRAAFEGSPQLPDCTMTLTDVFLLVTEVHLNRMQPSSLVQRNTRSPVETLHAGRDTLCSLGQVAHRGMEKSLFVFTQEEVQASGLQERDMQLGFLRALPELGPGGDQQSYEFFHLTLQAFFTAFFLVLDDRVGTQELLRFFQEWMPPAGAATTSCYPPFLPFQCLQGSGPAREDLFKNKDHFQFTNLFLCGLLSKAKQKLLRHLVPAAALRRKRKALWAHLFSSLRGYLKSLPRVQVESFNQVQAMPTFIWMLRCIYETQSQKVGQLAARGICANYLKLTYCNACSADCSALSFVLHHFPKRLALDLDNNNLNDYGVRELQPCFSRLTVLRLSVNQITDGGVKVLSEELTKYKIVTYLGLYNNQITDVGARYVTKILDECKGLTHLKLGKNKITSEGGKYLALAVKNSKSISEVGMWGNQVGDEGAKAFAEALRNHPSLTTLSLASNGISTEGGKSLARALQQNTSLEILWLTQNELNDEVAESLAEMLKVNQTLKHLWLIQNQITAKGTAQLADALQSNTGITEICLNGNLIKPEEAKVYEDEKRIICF

| SMILES | outcome |
| --- | --- |
| O=C(NC1CCCCC1)C(c1cccnc1)N(C(=O)CCl)c1ccccc1Cl (centres undefined) | active |
| CN(C)S(=O)(=O)N1CCC(Oc2cccc(C(=O)NC3CCCCCC3)c2)CC1 | active |
| COc1ccc(C(=O)/C=C/C(=O)N(CC(=O)NC2CCCCC2)Cc2ccccc2OC)c(O)c1 | active |
| COc1ccc(NC(=O)Cn2nnc(-c3ccccc3NS(=O)(=O)c3ccc(OC)cc3)n2)cc1 | active |
| N=C1S/C(=C\c2ccc(-c3cccc(Cl)c3)o2)C(=O)N1c1nccs1 | active |
| COc1ccc2cc3c(N)nn(C(=O)Cc4c[nH]c5ccccc45)c3nc2c1 | active |
| COc1cc(SC)ccc1C(=O)Nc1nc2ccccc2[nH]1 | active |
| O=C(CCl)N1N=C(c2cccs2)CC1c1ccco1 (centres undefined) | active |
| O=C(Nc1ccc(S(=O)(=O)Nc2ccc(F)cc2)cc1)c1ccc(CN2CCOCC2)cc1 | active |
| O=C(NCCCSc1ccccc1)c1cc(Cl)ccc1O | active |
| CN(C)/C=C/c1c([N+](=O)[O-])c2ccc(O)cc2n1-c1ccccc1 | active |
| O=c1c2cc(Br)ccc2nc(-c2cccc(C(F)(F)F)c2)n1O | active |
| Cc1c(C(C)NC(=O)c2cc(COc3cccc4cnccc34)on2)cnn1C (centres undefined) | active |
| Cc1nn(-c2ccccc2)c(Cl)c1C(=O)N1CCN(c2ncnc3c2cnn3-c2ccccc2)CC1 | active |
| Cc1ccc(C(=O)O/N=C(\N)c2ccccn2)c(C)c1 | active |
| CC(=O)N1CC(C)Sc2ccc(S(=O)(=O)NCCc3ccc(C)cc3)cc21 (centres undefined) | active |
| CCCCN(c1ccccc1)c1ncnc(N)c1[N+](=O)[O-] | active |
| NC(=S)N/N=C\c1c(OCc2ccccc2Cl)ccc2ccccc12 | active |
| C/C(=N\NC(=O)C(c1ccccc1)c1ccccc1)c1ccccn1 | active |
| COc1ccc(CN(C)Cc2nc(Cc3cccc(F)c3)no2)c2cccnc12 | active |
| N#CC1=C(SCC(=O)NC23CC4CC(CC(C4)C2)C3)NC(=O)C(C#N)C12CCCCC2 (centres undefined) | active |
| CC1=CC(C)(C)Nc2ccc(OC(=O)CN3C(=O)C4CCCCC4C3=O)cc21 (centres undefined) | active |

| SMILES | outcome |
| --- | --- |
| Cc1cccc(CS(=O)(=O)c2ncc(Cl)c(C(=O)Nc3c(C)cccc3C)n2)c1 | active |
| Cc1cccc(-c2nnc(NC(=O)c3ccc(Cl)cc3)o2)c1 | active |
| COc1cccc(C(=O)Nc2nc(-c3ccccc3)c(-c3ccccc3)o2)c1 | active |
| CCCCCCCC[n+]1cccc2c3ccccc3ccc21.[I-] | active |
| Cc1ccc(CS(=O)(=O)c2ccc(C(=O)N3CCN(c4ccccn4)CC3)cc2[N+](=O)[O-])cc1 | active |
| CCc1ccc(-c2nc(CSCC(=O)N3CCN(c4ccccn4)CC3)c(C)o2)cc1 | active |
| Cc1ccc(C)c(N2CCN(C(=O)CCCCCn3c(=S)[nH]c4ccc(N5CCOCC5)cc4c3=O)CC2)c1 | active |
| Oc1c(I)cc(I)c2cccnc12 | active |
| CC(NC(=O)OCc1ccccc1)C(=O)Oc1cc2oc(=O)cc(-c3ccccc3)c2cc1Cl (centres undefined) | active |
| CCOc1ccc(-c2nnc(NC(=O)c3ccc(OCC(C)C)c(OC)c3)o2)cc1 | active |
| COc1ccc(C(=O)Nc2ccccc2C(=O)N/N=C/c2ccccn2)cc1OC | active |
| Cc1cccc(N(Cc2cc(=O)[nH]c3ccccc23)C(=O)CCl)c1 | active |
| Cc1cc(N2CCOCC2)c2c(N)c(Br)cc(C)c2n1 | active |
| COc1cccc(C(=O)N/N=C(/c2ccccc2)c2ccccn2)c1 | active |
| O=C(Nc1nnc(-c2cccs2)o1)c1cccc(C(F)(F)F)c1 | active |
| CC(C)(C)C(=O)/C(=C/c1ccc(Cl)cc1)n1cncn1 | active |
| CC(C)(C)c1ccc(-n2ncc3c2CCCC3NC(=O)C2(C(N)=O)CC2)cc1 (centres undefined) | active |
| Cc1ccc(-c2c3c(nc4sc(C(N)=O)c(N)c24)CCC3)cc1 | active |
| N=C1S/C(=C\c2ccco2)C(=O)N1c1nccs1 | active |
| CCOC(=O)/C=C/S(=O)(=O)c1ccc(NC(C)=O)cc1 | active |
| CC(Oc1ccc(Br)cc1)c1nc2c3ccccc3nc(=S)n2[nH]1 (centres undefined) | active |
| Cn1c(SC2=CS(=O)(=O)c3ccccc32)nc2ccccc21 | active |

| SMILES | outcome |
| --- | --- |
| COc1ccc(C)cc1NC(=O)c1ccccc1NS(=O)(=O)c1ccc(Cl)s1 | active |
| Oc1c(I)cc(Cl)c2cccnc12 | active |
| Cc1c(C(=O)Nc2nonc2-c2ccc(F)cc2)oc2ccc(F)cc12 | active |
| O=C(NCc1cccnc1)/C(=C/c1ccc(-c2cccc(Cl)c2)o1)S(=O)(=O)c1ccccc1 | active |
| COc1ccc(-n2c(C)c(C(C)=O)c3cc(O)ccc32)cc1 | active |
| CCCCN(CC)S(=O)(=O)c1ccc(C(=O)Nc2nnc(-c3cccs3)o2)cc1 | active |
| O=C(Nc1nnc(SCc2c(Cl)cccc2Cl)s1)c1cccc([N+](=O)[O-])c1 | active |
| CNc1nc(-c2ccc3c(c2)CCN3S(=O)(=O)c2ccccc2)c(C)s1 | active |
| N#C/C(=C(/O)COC(=O)COc1cccc(Br)c1)c1nc2ccccc2[nH]1 | active |
| CC[C@@]1(O)C(=O)OCc2c1cc1n(c2=O)Cc2cc3c(N)cccc3nc2-1 | active |
| COC(=O)c1ccc(Nc2c([N+](=O)[O-])c(=O)oc3ccccc23)cc1 | active |
| Cc1ccc(C(=O)NC(C#N)=C(Cl)Cl)cc1 | active |
| COc1ccc(-c2csc3ncnc(NCCO)c23)cc1 | active |
| O=C(Cn1ncc(Cl)c(Cl)c1=O)c1ccc(Cl)cc1 | active |
| CCOC(=O)c1sc(N2C(=O)C(O)=C(C(=O)c3ccco3)C2c2ccco2)nc1C (centres undefined) | active |
| O=C(NCCc1ccccc1)c1ccc2c(c1)OCCCO2 | active |
| COc1cccc2sc(Nc3nc(-c4ccccn4)cs3)nc12 | active |
| CCCCNC(=O)c1sc(=S)n2c1[nH]c(=O)c1ccccc12 | active |
| Cc1ccc(C(=O)NC2CCCc3c2cnn3-c2ccc(F)cc2F)cn1 (centres undefined) | active |
| COc1ccc(NC(=O)/C(Cl)=C(/Cl)S(=O)(=O)Cc2ccc(C)cc2)cn1 | active |
| CS(=O)(=O)Nc1ccccc1C(=O)Nc1cc(Cl)cc(Cl)c1 | active |
| O=C(Nc1ccc(Cl)c(Cl)c1)Nc1ccccc1NS(=O)(=O)c1cccs1 | active |

| SMILES | outcome |
| --- | --- |
| Cc1ccc(CSC(Nc2ccc(F)cc2)=C(C#N)C#N)cc1 | active |
| C#Cc1ccc([C@@H]2C=C(C(=O)N3CCN(Cc4ccccc4)CC3)O[C@H](OCCCCO)C2)cc1 | active |
| Clc1ccc(-c2csc3ncnc(NCCN4CCOCC4)c23)cc1 | active |
| O=C(N/N=C(\c1ccccc1)c1cccnc1)c1cccc(F)c1 | active |
| CC(NC(=O)OC(C)(C)C)C(=O)Oc1cc2oc(=O)cc(-c3ccccc3)c2cc1Cl (centres undefined) | active |
| Fc1ccc(NC(=S)NNc2ncc(C(F)(F)F)cc2Cl)c(F)c1 | active |
| CCOC(=O)c1cccc2c1-c1ccccc1/C2=N/O | active |
| COc1ccccc1NS(=O)(=O)c1cccc(NC(=O)c2sc3ccccc3c2Cl)c1 | active |
| COc1ccc2[nH]cc(C(=O)CCl)c2c1 | active |
| COc1ccc(OC)c(NC(=O)CSc2ncnc3c2cnn3-c2ccccc2Cl)c1 | active |
| N#Cc1c(NC(=O)CSc2ncn[nH]2)sc2c1CCCCC2 | active |
| Cc1c(C)c2ccc(OCC(=O)Nc3ccccn3)c(C)c2oc1=O | active |
| Cc1cc(C(=O)CCl)c(C)n1CCc1ccc(F)cc1 | active |
| CC1CCc2nc(N)c(C#N)c(-c3cccnc3)c2C1 (centres undefined) | active |
| CCc1cc(C(=O)NC2CCCc3c2cnn3-c2cccc(C)c2C)n(C)n1 (centres undefined) | active |
| COc1ccc(-c2cn[nH]c2-c2ccc(OC)cc2O)cc1 | active |
| C/C(=N\NC(=O)c1cccc(Br)c1)c1ccccn1 | active |
| O=C(Nc1nnc(SCc2ccc(F)cc2)s1)c1ccccn1 | active |
| O=C(c1ccccc1)c1nn(-c2ccc(Cl)cc2)c(=O)cc1C(F)(F)F | active |
| Cc1ccc(-n2nc3c(=O)n(C(C)C(=O)NCCc4cccs4)nc(C)c3c2C)cc1 (centres undefined) | active |
| S=C(Nc1ccc(Cl)c(Cl)c1)NC1CCCCC1 | active |
| CN(C)c1ccnc2sc3c(=O)n(Cc4ccccc4)cnc3c12 | active |

| SMILES | outcome |
| --- | --- |
| COc1ccc2cc3c(N)nn(C(=O)c4cccc([N+](=O)[O-])c4)c3nc2c1 | active |
| COc1cc(/C=C2\SC(=N)N(c3ccc(F)cc3)C2=O)ccc1O | active |
| Cc1c(C#N)c(NC(=O)CCl)n(Cc2cccs2)c1C | active |
| O=C(c1ccc(S(=O)(=O)c2cccc(Cl)c2)c([N+](=O)[O-])c1)N1CCN(Cc2ccccc2)CC1 | active |
| COc1ccccc1OCC(=O)OC/C(O)=C(\C#N)c1nc2ccccc2[nH]1 | active |
| CN(Cc1ccccc1)C(=S)NC(=O)c1ccc(-c2ccccc2)cc1 | active |
| Cc1ccccc1N(Cc1cc(=O)[nH]c2ccccc12)C(=O)CCl | active |
| CC1(C)CC(N2CCN(C(c3ccccc3)c3ccccc3)CC2)=CC(=[N+]2CCCCC2)C1.[I-] | active |
| O=C(CCl)N1N=C(c2ccco2)CC1c1ccco1 (centres undefined) | active |
| Cc1ccc(NC(=O)O/N=C/c2c(C)nn(C(C)(C)C)c2C)cc1Cl | active |
| O=S1(=O)C=C(Sc2nc3ccccc3s2)c2ccccc21 | active |
| Cc1ccc(NC(=O)c2ccccc2NS(=O)(=O)c2ccc(Cl)s2)cc1S(=O)(=O)N1CCOCC1 | active |
| COc1ccc(CCNc2ncnc3cc(OC)c(OC)cc23)cc1OC | active |
| Cc1cc(C)c(C(=O)/C=C/c2ccc(C(C)C)cc2)c(=O)[nH]1 | active |
| COCCn1c(C)cc(C(=O)COc2ccc(C)nc2[N+](=O)[O-])c1C | active |
| O=C(Nc1nc2ccccc2n1CCOc1ccc(Cl)cc1)c1ccco1 | active |
| c1cc(-c2nnc3sc(C4CCCCC4)nn23)ccn1 | active |
| O=C(Nc1nnc(-c2cccs2)o1)c1cccc(Oc2ccccc2)c1 | active |
| COc1ccc(-c2cncnc2-c2ccc(OC)cc2O)cc1 | active |
| COc1ccc(N=C2NC(=O)/C(=C/c3ccc(O)c(OC)c3)S2)cc1 | active |
| C/C(=N\NC(=O)Cc1ccc(Cl)cc1)c1ccccn1 | active |
